# AI-2 QS mod: Vibrio harveyi AI-2 quorum sensing modulators, primary screen, JMH597 strain, luminescence/OD600 ratio. Vibrio harveyi JMH597 AI-2 luminescence/OD600 ratio, 9 h; active compounds read low; strain lacks LuxN and CqsS sensors; 0 = neutral-control median. activity change, % at 7.5 µM. hit rate 0.4% among 300,000; in the data active = activity change below about -75%, passing the limit was not always enough;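 note: luminescence divided by OD600 gain over 9 h not by final OD600 alone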
# Efflux pump mplx: inhibitors of Candida efflux pumps in yeast, primary screen, S. cerevisiae, Nile Red, multiplex | S. cerevisiae Candida pump triplex | inhibition, % at 10 µM | hit rate 0.44% among 330,000 | AID 485275, 2010;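 active = plate passing quality check with inhibition over a set limit, or well fluorescence over plate mean plus 4 SD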;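 note: Nile Red retained in pooled yeast measured as flow cytometry median fluorescence; higher means more Nile Red kept so more efflux inhibition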
# ATG4B inh: ATG4B protease inhibitors, primary screen, biochemical, fluorescence, uHTS. Cysteine protease ATG4B (Homo sapiens), Q9Y4P1. ATG4B cleavage of LC3-PLA2, NBD-HPC fluorescence, 1 h. inhibition, % at 8.33 µM. hit rate 0.51% among 340,000. AID 504462, 2011; in the data active = inhibition above about 40%
# Target sequence (Q9Y4P1 whole entry, looked up): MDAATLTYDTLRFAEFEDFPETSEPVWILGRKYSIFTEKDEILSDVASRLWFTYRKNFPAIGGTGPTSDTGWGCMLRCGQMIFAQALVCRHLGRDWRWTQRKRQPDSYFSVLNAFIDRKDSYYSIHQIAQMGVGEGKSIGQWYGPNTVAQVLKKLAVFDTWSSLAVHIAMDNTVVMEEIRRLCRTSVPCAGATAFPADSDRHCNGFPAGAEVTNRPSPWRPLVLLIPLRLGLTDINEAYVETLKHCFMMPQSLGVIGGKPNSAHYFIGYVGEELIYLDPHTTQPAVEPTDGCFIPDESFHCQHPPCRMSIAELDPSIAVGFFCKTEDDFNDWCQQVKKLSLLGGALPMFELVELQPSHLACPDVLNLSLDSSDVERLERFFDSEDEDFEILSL
# SUMO Mot1 rescue: yeast Mot1-301 growth rescue at high temperature, primary screen, SUMOylation pathway inhibitor project, S. cerevisiae, ATP luminescence, 38.5C; S. cerevisiae Mot1-301 growth rescue; percent above DMSO median, 100 means doubled; growth rescue, % at 18.8 µM; hit rate 1% among 320,000; AID 2716, 2010;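 active = every valid replicate shows activation above 250% relative to neutral control wells; inactive = the rest, any valid replicate at or below 250%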
# V-ATPase pHluor: regulators of yeast V-ATPase proton pumping, primary screen, pHLuorin cytosolic pH fluorescence | S. cerevisiae | AID 504577, 2011 | response, % at 10 µM | hit rate 0.37% among 350,000; in the data active = response mostly above about 7.3%, no sharp cut-off; inactive = mostly below about 5.4%; note: actives read high
# Yeast Mot1 SUMO: growth restoration of Mot1-301 yeast on galactose, dose response, SUMO pathway inhibitor project, whole organism, S. cerevisiae, ATP luminescence, cherry-picked samples; shares compounds with SUMO Mot1 rescue; S. cerevisiae Mot1-301 galactose growth, 24 h; -100 = growth of slx-deleted rescue strain; growth activity, percent, % at 42 µM; 2,300 tested, under 10 active; AID 493004, 2010;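 active = Signal drops as the depositor expects, and the fitted half-maximal dose is no more than ten times the top valid tested dose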;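 note: more negative values mean stronger growth rescue toward the control strain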
# A number is an active result; n = inactive; x = no result given; + = active, no number. The list is not random: actives were taken first. Their share in the collection is about 2.5%.
SMILES,AI-2 QS mod,Efflux pump mplx,ATG4B inh,SUMO Mot1 rescue,V-ATPase pHluor,Yeast Mot1 SUMO
CCOC(=O)c1c(C)[nH]c(C(=O)OCC(=O)Nc2cccnc2Cl)c1C,n,n,n,n,n,x
Cc1cnc(NC(=O)CC2OC(=O)c3ccccc32)s1 (stereo not given),x,x,n,x,n,x
CCOC(=O)c1cc(C#N)c(Oc2ccccc2OC)nc1-c1ccccc1,n,n,n,+,n,n
CCOC(=O)CS(=O)(=O)c1ccc2ccccc2c1,n,n,n,955,n,n
O=C(CSc1cccc2cccnc12)Nc1cc(C(=O)O)cc(C(=O)O)c1,n,n,n,577,n,n
Cc1nc(SCC(=O)NCc2ccco2)c2c(C)c(C)sc2n1,n,n,n,n,n,x
Fc1ccccc1N1CCN(c2nnnn2-c2ccccc2)CC1,n,n,n,n,n,x
Cc1n[nH]c(=O)c2c(NC(=O)COC(=O)Cc3c(F)cccc3Cl)oc(C)c12,n,n,n,n,n,x
CCc1ccc(-c2nc(SCC(=O)N3CCOCC3)n[nH]2)cc1,n,n,n,527,n,n
CC(C)CCn1c(C(C)O)nc2ccccc21 (stereo not given),x,n,n,433,n,n
COCCn1c(SCc2ccc(Cl)cc2)nc2c1c(=O)[nH]c(=O)n2C,n,n,n,+,n,n
O=C(O)CCC(=O)Nc1cccc(C(=O)Nc2ccc(Br)cc2)c1,n,n,n,795.9,n,n
CCOc1ncnc2c1oc1nc(CC(C)C)c3c(c12)CC(C)(C)OC3,n,n,n,n,n,x
CCN(CC)CCCN(Cc1cc2cc(OC)ccc2[nH]c1=O)C(=O)Nc1ccc(F)cc1,n,n,n,463.3,n,n
COc1cccc(OCC(=O)O)c1,n,n,n,n,n,x
CC(NC(=O)C(=O)NCCN1CCN(C(=O)c2ccccc2Br)CC1)c1ccccc1 (stereo not given),n,n,n,n,n,x
Cc1c(Cl)cccc1NC(=S)NCCCN(C)C,n,n,n,393,n,n
O=c1c2ccccc2ncn1Cc1nc2ccccc2s1,n,n,n,n,n,x
O=C(COC(=O)COc1ccccc1Cl)Nc1ccccc1OC(F)F,n,n,n,577.8,n,n
c1ccc2c(c1)OCCOCCOc1ccccc1OCCOCCO2,n,n,n,735,n,n
CC(=O)N1CCCc2cc(S(=O)(=O)Nc3ccc(C)cc3C)ccc21,n,n,n,474,n,n
Cc1nn2c(COc3ccc(NC(=O)C(C)C)cc3)nnc2c2ccccc12,n,n,n,n,n,x
O=c1c2c3c(sc2n2cnnc2n1-c1ccccc1)N(Cc1ccccc1)CCC3,n,n,n,445,x,n
CN(C)C(/C=C/Nc1cccc(Br)c1)=C(C#N)C#N,n,n,n,433,n,n
O=C1C2C(c3ccccc3)CC=CC2[C@H](c2ccc3ccccc3c2)N1Cc1ccccc1 (stereo not given in full),n,n,n,507.6,n,n
SMILES,AI-2 QS mod,Efflux pump mplx,ATG4B inh,SUMO Mot1 rescue,V-ATPase pHluor,Yeast Mot1 SUMO
CC1CC(C)CN(C(=O)CSc2nnc(N)s2)C1 (stereo not given),n,n,n,n,n,x
COc1cc(/C=C2\SC(=Nc3ccc(N4CCOCC4)cc3)N(C)C2=O)ccc1OC(C)C(=O)O (stereo not given),n,n,n,n,n,x
Cc1ccc(C(=O)Nc2cccc([N+](=O)[O-])c2)cc1S(=O)(=O)Nc1cccc(C(=O)O)c1,n,n,n,n,n,x
Cc1nc2ccc(NC(=O)c3ccco3)cc2s1,n,n,n,363,n,n
COCCn1c(C)cc(C(=O)CN2C(=O)NC3(CCCCCCC3)C2=O)c1C,n,n,n,667.4,n,n
Cc1nnc(N=c2ssnc2Cl)o1,x,n,n,606,n,n
O=C(Cc1cccs1)N1CCN=C1SCc1ccccc1F,n,n,n,n,n,x
O=C1NC(c2ccc(Cl)cc2)Oc2ccccc21 (stereo not given),n,n,n,n,n,x
CSc1ncccc1C(=O)NC1CCCc2c1cnn2-c1ccc(C)c(C)c1 (stereo not given),n,n,n,458,n,n
Nc1nc2ccccc2cc1-c1cccs1,n,n,n,435,n,n
Cc1ccc(N/C=C(\C#N)c2ccc(OCCCF)cc2)cc1,n,n,n,724.1,n,n
COc1cccc(/C=N/NC(=O)CNC(=O)c2ccncc2)c1O,n,n,n,n,n,x
O=C(O)c1cccc(N2C(=O)C=CC2=O)c1,x,x,x,x,n,x
O=C(NNC(=O)c1ccccc1O)c1ccc(S(=O)(=O)Nc2ccccc2)cc1,n,n,n,n,n,x
C[C@H]1O[C@H]1P(=O)(O)O,n,n,n,974.8,n,n
CN(C)c1ccc(CN(Cc2ccco2)C(=O)c2ccco2)cc1,n,n,n,366,n,n
O=C(O)c1ccc(N/N=C/c2c[nH]c3ccccc23)cc1,n,n,n,n,n,x
CNC(=O)c1ccc(Nc2nnc(-c3ccc(C)c(S(N)(=O)=O)c3)c3ccccc23)cc1,n,n,n,n,n,x
O=C(CSc1nc2ccc(Nc3nc(N4CCOCC4)nc(N4CCOCC4)n3)cc2s1)N1CCOCC1,n,n,n,382,n,n
CCC(=O)c1ccc(OCC(=O)NCC2(N3CCCCC3)CCCCC2)cc1,n,n,n,n,n,x
O=C(NCc1ccncc1)c1nc(-c2ccc(C(F)(F)F)cc2)no1,n,n,n,n,n,x
C/C(=N\N(Cc1ccccc1)c1ccccc1)c1ccncc1,n,n,n,n,n,x
CCn1c(-c2ccccc2)c(C(=O)CC#N)c2ccccc21,n,n,n,373,n,n
CCOc1cc(N2CCOCC2)c(OCC)cc1NC(=O)c1ccccc1N1CCCC1=O,x,x,x,x,n,x
